Laboratory results published in the supplement of paper PMC6089552.
Hit rate of the full screen: of about 3,200 compounds, about 300 (9.4%) showed activity. The sample as a whole holds a higher share of actives than the screen did.

Tested on: A673/TR/shEF
Experiment: cell viability (LOESS-normalised, relative to median of negative controls) (log2 ratio); higher = more viable cells (less compound effect), active = hit call of the paper (over 3 MAD below the median)
Conditions: treatment time: 72 h
Procedure, shortened: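 A673/TR/shEF Ewing sarcoma cells (1,500 per well, 384-well plates) were grown with or without doxycycline to induce EWS-FLI1 shRNA knockdown, starting 24 h before compounds. Library compounds at two or more concentrations, with DMSO controls, were added for three days. Cell viability was read by CellTiter-Glo luminescence on an Envision reader, then LOESS-corrected per plate, divided by the median of negative controls and log2-transformed. Hits were wells at least three median absolute deviations from the median of all screened wells.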

[1] = 0.25 µM, library screen: screen1, EWS-FLI1 expression: high (no doxycycline)
[2] = 0.25 µM, library screen: screen1, EWS-FLI1 expression: low (doxycycline-induced shRNA knockdown)
[3] = 2.5 µM, library screen: screen1, EWS-FLI1 expression: high (no doxycycline)
[4] = 2.5 µM, library screen: screen1, EWS-FLI1 expression: low (doxycycline-induced shRNA knockdown)
[5] = 0.25 µM, library screen: screen2, EWS-FLI1 expression: high (no doxycycline)
[6] = 0.25 µM, library screen: screen2, EWS-FLI1 expression: low (doxycycline-induced shRNA knockdown)
[7] = 2.5 µM, library screen: screen2, EWS-FLI1 expression: high (no doxycycline)
[8] = 2.5 µM, library screen: screen2, EWS-FLI1 expression: low (doxycycline-induced shRNA knockdown)
[9] = 0.103 µM, library screen: screen3, EWS-FLI1 expression: high (no doxycycline)
[10] = 0.103 µM, library screen: screen3, EWS-FLI1 expression: low (doxycycline-induced shRNA knockdown)
[11] = 0.308 µM, library screen: screen3, EWS-FLI1 expression: high (no doxycycline)
[12] = 0.308 µM, library screen: screen3, EWS-FLI1 expression: low (doxycycline-induced shRNA knockdown)
[13] = 0.926 µM, library screen: screen3, EWS-FLI1 expression: high (no doxycycline)
[14] = 0.926 µM, library screen: screen3, EWS-FLI1 expression: low (doxycycline-induced shRNA knockdown)
[15] = 2.8 µM, library screen: screen3, EWS-FLI1 expression: high (no doxycycline)
[16] = 2.8 µM, library screen: screen3, EWS-FLI1 expression: low (doxycycline-induced shRNA knockdown)
[17] = 8.3 µM, library screen: screen3, EWS-FLI1 expression: high (no doxycycline)
[18] = 8.3 µM, library screen: screen3, EWS-FLI1 expression: low (doxycycline-induced shRNA knockdown)
[19] = 25 µM, library screen: screen3, EWS-FLI1 expression: high (no doxycycline)
[20] = 25 µM, library screen: screen3, EWS-FLI1 expression: low (doxycycline-induced shRNA knockdown)

Measured: cell viability (log2)

CC(=O)Oc1ccc2c(c1)CCC1C2CCC2(C)C(=O)CCC12 (configuration not stated)
inactive: [1] 0.0434 | [2] -0.0193 | [3] 0.146 | [4] 0.0428

N.N.N.N.N.O.[Ru+2]
inactive: [5] 0.216 | [6] 0.0909 | [7] 0.256 | [8] 0.0639

CCC/C=C/C=C/C1CC(O)C(O)C(=O)C1C=O (configuration not stated)
inactive: [1] -0.0508 | [2] 0.0579 | [3] 0.0447 | [4] 0.105

C=C1CC[C@@H]2[C@H](CC2(C)C)C(=O)CC[C@@H]1O
inactive: [1] 0.0475 | [2] 0.00133 | [3] 0.0814 | [4] 0.0623

C=C1C(C)(C)[C@@]2(Cl)C(Cl)[C@]1(Cl)C(Cl)(Cl)C2(Cl)Cl (some centres not stated)
inactive: [1] 0.0218 | [2] 0.106 | [3] 0.0433 | [4] 0.0358

COc1ccccc1CN1CCN(Cc2ccc(OC)c(OC)c2OC)CC1
inactive: [1] 0.0684 | [2] 0.104 | [3] 0.0567 | [4] 0.0723

CC[C@H]1OC(=O)[C@H](C)[C@@H](O[C@H]2C[C@@](C)(OC)[C@@H](O)[C@H](C)O2)[C@H](C)[C@@H](O[C@@H]2O[C@H](C)C[C@H](N(C)C)[C@H]2O)[C@](C)(O)C[C@@H](C)/C(=N/OCOCCOC)[C@H](C)[C@@H](O)[C@]1(C)O
inactive: [1] 0.13 | [2] 0.107 | [3] 0.122 | [4] 0.103

C/C=C/CC(C)C(O)C1C(=O)NC(CC)C(=O)N(C)CC(=O)N(C)C(CC(C)C)C(=O)NC(C(C)C)C(=O)N(C)C(CC(C)C)C(=O)NC(C)C(=O)NC(C)C(=O)N(C)C(CC(C)C)C(=O)N(C)C(CC(C)C)C(=O)N(C)C(C(C)C)C(=O)N1C (configuration not stated)
inactive: [1] 0.0736 | [2] 0.0415 | [5] 0.25 | [6] 0.127 | [3] 0.0328 | [4] 0.00672 | [7] 0.11 | [8] 0.104

CC(C)(O)[C@@H]1CC[C@](C)([C@H]2[C@@H](O)C[C@@]3(C)[C@@H]4C[C@H](O[C@@H]5O[C@H](CO)[C@@H](O)[C@H](O)[C@H]5O)[C@H]5C(C)(C)[C@@H](O[C@@H]6OC[C@@H](O)[C@H](O)[C@H]6O)CC[C@@]56C[C@@]46CC[C@]23C)O1
inactive: [9] 0.0688 | [10] 0.0886 | [11] 0.0588 | [12] 0.038 | [13] 0.056 | [14] 0.105 | [15] 0.044 | [16] -0.00938 | [17] 0.0806 | [18] 0.0911 | [19] 0.0188 | [20] 0.0301

CC(=O)O[C@H]1CC[C@@]2(C)[C@@H](CC[C@@H]3[C@@H]2CC[C@]2(C)[C@@H]4[C@H](C[C@@H]32)O[C@]2(CC[C@@H](C)CO2)[C@H]4C)C1
inactive: [1] 0.0876 | [2] 0.0708 | [3] 0.176 | [4] 0.151

CC1=C(Cl)C(O)=CC(=O)C12Oc1cc(O)c(Cl)c(C)c1C2=O (configuration not stated)
inactive: [1] 0.0863 | [2] 0.0945 | [3] 0.127 | [4] 0.13

CSCC[C@H](NC=O)C(=O)N[C@@H](Cc1ccccc1)C(=O)O
inactive: [1] 0.0894 | [2] 0.169 | [3] 0.0791 | [4] 0.113

C/C=C(/C)C(=O)O[C@@H]1c2c(ccc3ccc(=O)oc23)OC(C)(C)[C@@H]1OC(C)=O
inactive: [1] -0.0115 | [2] 0.00938 | [3] 0.181 | [4] 0.0803

C[C@@H]1O[C@@H](O[C@H]2[C@H](O[C@H]3CC[C@@]4(C)[C@@H](CC[C@]5(C)[C@@H]4CC=C4[C@@H]6CC(C)(C)CC[C@]6(C(=O)O)CC[C@]45C)[C@]3(C)CO)OC[C@H](O)[C@@H]2O)[C@H](O)[C@H](O)[C@H]1O
inactive: [1] 0.0421 | [2] 0.11 | [3] 0.089 | [4] 0.0617

CC(=O)N1CCN(c2nc(-c3ccccc3)c3cc(Br)ccc3n2)CC1
inactive: [1] 0.0769 | [2] 0.0692 | [3] 0.115 | [4] 0.105

COc1ccccc1/C=C/c1nc(O)c([N+](=O)[O-])c(=O)[nH]1
inactive: [1] 0.123 | [2] 0.138 | [3] 0.0902 | [4] 0.00102

CCOC(=O)c1c[nH]c2ccc(OC)cc2c1=O
inactive: [1] 0.15 | [2] 0.1 | [3] 0.112 | [4] 0.121

CC(C)[C@@H](C)/C=C/[C@@H](C)[C@H]1CC[C@H]2C3=CC=C4C[C@@H](O)CC[C@]4(C)[C@H]3CC[C@]12C
inactive: [1] 0.0837 | [2] 0.11 | [3] 0.0787 | [4] 0.0538

COc1cc(C(=O)OCCCN2CCCN(CCCOC(=O)c3cc(OC)c(OC)c(OC)c3)CC2)cc(OC)c1OC
inactive: [5] 0.105 | [6] 0.0948 | [7] 0.199 | [8] 0.123

COc1cc2c(Oc3ccc4[nH]c(C)cc4c3F)ncnc2cc1OCCCN1CCCC1
inactive: [9] 0.0825 | [10] 0.0561 | [11] 0.034 | [12] 0.013 | [13] 0.0586 | [14] 0.0142 | [15] 0.0459 | [16] 0.0297 | [17] -0.077 | [18] 0.092 | [19] 0.0238 | [20] 0.0041

COc1cc(Nc2c(C#N)cnc3cc(OCCCN4CCN(C)CC4)c(OC)cc23)c(Cl)cc1Cl
active: [19] -1.59 | [20] -0.647
inactive: [9] 0.00802 | [10] 0.123 | [11] 0.0466 | [12] 0.063 | [13] 0.0151 | [14] 0.16 | [15] -0.0156 | [16] 0.139 | [17] -0.148 | [18] -0.136

O=C(O)CSc1nnc(-c2ccc(Cl)cc2Cl)n1-c1ccccc1
inactive: [1] 0.109 | [2] 0.165 | [3] 0.15 | [4] 0.122

COc1c(C(=O)O)ccc2c1CCC(C)(C)O2
inactive: [1] 0.0873 | [2] 0.0519 | [3] 0.206 | [4] -0.0164

CCOc1cc2ncc(C#N)c(Nc3ccc(OCc4ccccn4)c(Cl)c3)c2cc1NC(=O)/C=C/CN(C)C
active: [17] -0.204 | [18] -0.529
inactive: [9] 0.0468 | [10] 0.0085 | [11] -0.038 | [12] -0.0155 | [13] -0.0139 | [14] -0.00326 | [15] -0.0436 | [16] -0.282 | [19] -0.035 | [20] -0.415

CCOc1ccc(C(=O)Nc2cccc(OC)c2)cc1Cl
inactive: [1] 0.0358 | [2] 0.0408 | [3] 0.151 | [4] 0.0428

CCOc1ccc(C(=O)Nc2ccc(NC(=O)CC)cc2)cc1Cl
inactive: [1] 0.102 | [2] 0.0179 | [3] 0.0812 | [4] -0.0835

CCOc1cc2ncc(C#N)c(Nc3ccc(F)c(Cl)c3)c2cc1NC(=O)/C=C/CN(C)C
active: [15] -0.201 | [16] -0.422 | [19] -1.43 | [20] -0.678
inactive: [9] 0.06 | [10] 0.0264 | [11] 0.0695 | [12] 0.0377 | [13] 0.0744 | [14] -0.098 | [17] -0.14 | [18] -0.477

COc1cccc(-n2c(C)c(C(C)=O)c(C(C)=O)c2C)c1
inactive: [1] -0.0313 | [2] 0.00668 | [3] 0.0772 | [4] -0.0891

COc1cc(C(=O)NC2CCCCC2)c([N+](=O)[O-])cc1OC
inactive: [1] 0.122 | [2] 0.0996 | [3] 0.157 | [4] 0.0416

CC(=O)O[C@]1(C(=O)CO)[C@H](C)C[C@H]2[C@@H]3CCC4=CC(=O)C=C[C@]4(C)[C@@]3(F)[C@@H](O)C[C@@]21C
inactive: [1] 0.0305 | [2] -0.118 | [3] 0.0736 | [4] -0.0945

COc1ccc(/C=C(/NC(=O)c2ccccc2)C(=O)N2CCCCCC2)cc1OC
inactive: [1] 0.12 | [2] 0.0586 | [3] 0.088 | [4] 0.085

CC(C(=O)O)[C@H]1CCC2C3CC=C4C[C@@H](O)CC[C@]4(C)C3CC[C@@]21C (some centres not stated)
inactive: [1] 0.0415 | [2] 0.0559 | [3] 0.0699 | [4] -0.0298

CC1(C)CC(=O)C2=C(C1)Nc1ccccc1N(C(=O)Cc1ccc(Cl)cc1)C2c1cccnc1 (configuration not stated)
inactive: [1] 0.0404 | [2] 0.0353 | [3] 0.127 | [4] 0.0963

CC1=C(C(=O)Nc2ccccc2Cl)C(c2ccc(F)cc2)NC(=O)N1 (configuration not stated)
inactive: [1] 0.153 | [2] 0.0871 | [3] 0.0947 | [4] -0.018

CC1(C)CC2C1CCC1(CBr)CCC3C(CC(=O)O)C(=O)OC32C1 (configuration not stated)
inactive: [1] 0.146 | [2] 0.038 | [3] 0.195 | [4] 0.152

CCN(CC)CCNC(=O)c1cc(S(C)(=O)=O)ccc1OC
inactive: [1] 0.0293 | [2] 0.172 | [5] 0.198 | [6] 0.0568 | [3] 0.105 | [4] 0.182 | [7] 0.192 | [8] 0.0888

CCN(CC)CCNC(=O)c1ccc(N)cc1
inactive: [1] 0.0893 | [2] 0.128 | [5] 0.138 | [6] 0.0499 | [3] 0.121 | [4] 0.267 | [7] 0.308 | [8] 0.0657

CCN(CC)CCNC(=O)c1c(C)[nH]c(/C=C2\C(=O)Nc3ccc(F)cc32)c1C
active: [19] -0.697 | [20] -0.541
inactive: [9] 0.0562 | [10] 0.0683 | [11] 0.0856 | [12] 0.0784 | [13] -0.0103 | [14] 0.0749 | [15] -0.00223 | [16] 0.0762 | [17] -0.0922 | [18] 0.071
